The values below come from the supplement of paper PMC3842684.

In the assay the test system is P. falciparum NF54-pfs16-GFP late (IV-V) stage gametocytes. Nature of the assay: relative % inhibition of viable gametocyte number; higher = more gametocytocidal. The settings on record: 0.5 µM; stage: late (IV-V) gametocyte; incubation 72 h. An outline of the steps: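 In 384-well poly-D-lysine imaging plates, NF54 pfs16-GFP gametocytes (magnet-isolated, early I/IIa on day 2 or late on day 8; 10% parasitaemia, 0.1% haematocrit) received compound in duplicate at 5 or 0.5 µM. Plates stood 72 h at 37°C in 5% CO2 and 5% O2, then overnight with MitoTracker Red before confocal imaging, where elongated GFP objects with MitoTracker signal above cut-off counted as viable. Relative inhibition was calculated against vehicle and positive-control wells on the same plate.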
As for `CCN1CCN(c2cc(C)c3cc(NC(=O)c4ccc(OC)c(OC)c4)ccc3n2)CC1`, the relative % inhibition was -6.56%. As to `CN1CCN(c2ncnc3c2[nH]c2ccc(Cl)cc23)CC1`, the relative % inhibition is 2.38%. As to `CCOc1ccc(-c2nc(NC(=O)c3cccc(S(C)(=O)=O)c3)sc2C)cc1`, the relative % inhibition is 4.66%. The value for `CCOc1ccc(-c2nonc2NC(=O)c2cccc(C)c2)cc1OCC` was 27.6%; that for `CCOC(=O)C1=C(C)N=c2sc(=Cc3ccccc3O)c(=O)n2C1c1ccc(OC)c2ccccc12` (stereo not drawn) was 65.8%; that for `CCCOCc1cc(CN2CCN(c3cccc(Cl)c3)CC2)c(O)c2ncccc12` was -7.95%.

For the molecule `COc1ccc(-n2ccnc2SCC(=O)Nc2cc(C)ccc2C)c(OC)c1`, the relative % inhibition is -4.39%. In the case of `CCN(CC)c1cc(C)c2cc(NC(=O)c3cccc(OC)c3)ccc2n1`, the relative % inhibition was -0.167%.

As to `COc1ccc2nc(C)cc(Nc3cccc(O)c3)c2c1`, the relative % inhibition is -18.7%. On to `Oc1ccc(Cl)cc1CNc1nc2ccccc2[nH]1`, for which the relative % inhibition is -1.55%.

Consider `O=C(NNc1cc(N2CCCC2)nc(N2CCCC2)n1)c1ccccc1`, for which the relative % inhibition came to 10.9%. With `O=C(Nc1nc(-c2ccccn2)cs1)c1ccccc1Br`, the relative % inhibition is -7.93%.

As for `Cc1[nH]c(-c2ccc(F)cc2)cc1C(=O)NC1CCN(Cc2ccccc2)CC1`, the relative % inhibition is 6.29%. Take `CCCN(CCC)CC(O)COc1ccccc1C(=O)Nc1ccccc1` (stereo not drawn): the relative % inhibition is 34.9%. The value for `O=C(Nc1ccc(-c2nc3cc4ccccc4cc3[nH]2)cc1)c1cccc(Br)c1` was -2.59%; that for `Brc1ccc(Nc2nc3ccccc3nc2Nc2ccc(Br)cc2)cc1` was 55.2%; that for `COCCN(C(=O)Cc1cccs1)C(C(=O)NCc1ccc(OC)cc1)c1ccc(C(C)C)cc1` (stereo not drawn) was 13.7%. With `COc1ccc(C2c3ccc4ccccc4c3Oc3ncn(CCCN(C)C)c(=N)c32)cc1` (stereo not drawn), the relative % inhibition worked out at 108%.
